Inconclusive results are not listed. Activity calls are given as the source filed them. Unless noted, calls follow the shape of the dose curve; as a rule, active = well fitted activation curve with a large enough effect in the main read-out, with a control signal flat (not every such curve was filed as active); inconclusive = small, poorly fitted or top-dose-only effect, or effect the other way, or a change in a side signal; inactive = flat fitted curve, though single readings scatter.
tested on: not listed separately; assay: Cell Viability - Mesenchymal (AID 546; active = well fitted cell-killing curve with a large enough effect;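 also: cells exposed to compound for 40 hours before reading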); conditions: mesenchymal cells viability, qHTS; series mostly up to 91.7 µM
In short: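 Human renal mesenchymal cells (glomerulus-derived), 1000 cells/well, 5 hr 37 °C pre-incubation; compound 40 hr, 37 °C; CellTiter-Glo, 20 min RT; luminescence; AC50 via Hill equation.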

| SMILES | outcome |
| --- | --- |
| NS(=O)(=O)c1cc2c(cc1Cl)NC=NS2(=O)=O | inactive |
| CC(=O)Oc1ccccc1C(=O)O | inactive |
| CCCC(CCC)C(=O)O | inactive |
| O=c1[nH]cnc2[nH]ncc12 | inactive |
| NC(=O)c1cnccn1 | inactive |
| NC(N)=NC(=O)c1nc(Cl)c(N)nc1N | inactive |

biological target: 3',5'-cyclic-AMP phosphodiesterase 4B (Homo sapiens) (UniProt Q07343); assay: qHTS Assay for Inhibitors of PDE-IV (AID 607); conditions: HEK293 ACTOne CNG channel cells, membrane potential fluorescence; series mostly up to 22.9 µM
Sequence (Q07343 whole entry, looked up): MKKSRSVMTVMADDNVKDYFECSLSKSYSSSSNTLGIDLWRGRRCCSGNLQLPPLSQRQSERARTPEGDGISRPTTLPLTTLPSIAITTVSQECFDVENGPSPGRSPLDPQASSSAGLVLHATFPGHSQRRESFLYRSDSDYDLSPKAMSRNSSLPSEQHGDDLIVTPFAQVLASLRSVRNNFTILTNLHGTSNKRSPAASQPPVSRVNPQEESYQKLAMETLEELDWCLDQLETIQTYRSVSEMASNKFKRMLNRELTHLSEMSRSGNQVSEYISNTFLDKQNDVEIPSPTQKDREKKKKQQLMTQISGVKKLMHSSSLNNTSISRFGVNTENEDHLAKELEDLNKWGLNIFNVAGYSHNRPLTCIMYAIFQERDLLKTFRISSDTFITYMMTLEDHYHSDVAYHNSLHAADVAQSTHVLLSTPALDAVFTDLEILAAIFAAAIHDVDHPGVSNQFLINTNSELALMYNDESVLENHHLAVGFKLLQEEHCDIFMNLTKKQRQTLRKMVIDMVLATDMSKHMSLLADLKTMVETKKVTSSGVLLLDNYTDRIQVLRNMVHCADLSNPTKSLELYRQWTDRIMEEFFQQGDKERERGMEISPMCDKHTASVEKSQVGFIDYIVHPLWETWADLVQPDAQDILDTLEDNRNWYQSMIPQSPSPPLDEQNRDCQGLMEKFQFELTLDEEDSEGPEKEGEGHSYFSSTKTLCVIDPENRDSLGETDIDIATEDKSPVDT
In short: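 Cell-based read-out of cAMP via a modified cyclic nucleotide-gated channel and membrane potential dye (535/590 nm) in HEK293 cells expressing PDE4 endogenously. Compounds tested up to 22.9 uM final; 100 uM RO 20-1724 reference.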

| SMILES | outcome |
| --- | --- |
| CCCCNc1cc(C(=O)O)cc(S(N)(=O)=O)c1Oc1ccccc1 | inactive |
| C1COC(NC(C2CC2)C2CC2)=N1 | inactive |
| Nc1ccc(S(=O)(=O)Nc2ccnn2-c2ccccc2)cc1 | inactive |
| N=c1nc(N2CCCCC2)cc(N)n1O | inactive |
| NC[C@H](O)c1ccc(O)c(O)c1 | inactive |
| Cn1cnc([N+](=O)[O-])c1Sc1ncnc2nc[nH]c12 | inactive |
| CCN(c1ccccc1)c1cc(NC)[n+](C)c(C)n1 | inactive |
| O=c1n(CCCN2CCN(c3cccc(Cl)c3)CC2)nc2ccccn12 | inactive |
| O=C1CCc2cc(OCCCCc3nnnn3C3CCCCC3)ccc2N1 | inactive |
| Clc1cccc(Cl)c1NC1=NCCN1 | inactive |
| O=NN(CCCl)C(=O)NCCCl | inactive |
| Cc1cn[nH]c1 | inactive |
| NS(=O)(=O)c1cc2c(cc1Cl)NC=NS2(=O)=O | inactive |
| CC(=O)Oc1ccccc1C(=O)O | inactive |
| N[C@@H]1CONC1=O | inactive |
| Cc1oncc1C(=O)Nc1ccc(C(F)(F)F)cc1 | inactive |
| CCOC(=O)C1=C[C@@]2(CC)CCCN3CCc4c(n1c1ccccc41)[C@H]32 | inactive |
| CCCC(CCC)C(=O)O | inactive |

| SMILES | outcome |
| --- | --- |
| CC(C)(Sc1ccc(CCN(CCCCC2CCCCC2)C(=O)NC2CCCCC2)cc1)C(=O)O | inactive |
| O=c1[nH]cnc2[nH]ncc12 | inactive |
| CCOC(=O)N1CCC(=C2c3ccc(Cl)cc3CCc3cccnc32)CC1 | inactive |
| NC(=O)c1cnccn1 | inactive |
| CNC[C@H](O)c1cccc(O)c1 | inactive |
| Cc1[nH]c(=O)c(C#N)cc1-c1ccncc1 | inactive |
| N#Cc1ccc(C(c2ccc(C#N)cc2)n2cncn2)cc1 | inactive |
| NC(N)=NC(=O)c1nc(Cl)c(N)nc1N | inactive |
| COc1ccc2nc(S(=O)Cc3ncc(C)c(OC)c3C)[nH]c2c1 (stereo unspecified) | inactive |
| Nc1nc2c(ncn2COCCO)c(=O)[nH]1 | inactive |
| Nc1nc2ccc(OC(F)(F)F)cc2s1 | inactive |
| NCCc1ccc(O)c(O)c1 | inactive |
| Cc1ccc2c(c1)C(=O)[C@@]1(O)CCN(c3ccccc3)C1=N2 | inactive |
| NNCCc1ccccc1 | inactive |
| Cc1ccc(N(CC2=NCCN2)c2cccc(O)c2)cc1 | inactive |
| Cc1cc2c(C(C)C)c(O)c(O)c(C=O)c2c(O)c1-c1c(C)cc2c(C(C)C)c(O)c(O)c(C=O)c2c1O | inactive |
| CN1CCN(CCCN2c3ccccc3Sc3ccc(C(F)(F)F)cc32)CC1 | inactive |

Source: PubChem BioAssay (NCATS)
